Several values for one entry are separate records, joined by “and”; a condition that tells them apart may be missing. Equal values may be shown once. Activity calls are given as the source filed them.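 Rule for the calls, unless noted: active = compounds killing one labelled cell type while sparing the other, by normalised counts and ratio limits, not self-fluorescent; inactive = the rest.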

A short description of the first assay: P. berghei load reduction in hepatocytes – cell-based, HepG2, luciferase luminescence, HepG2 viability, primary screen (AID 624349; in the data active = parasite load remaining mostly below about 12%, no sharp cut-off; inactive = mostly above about 10%;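 note: 100% = mean of DMSO negative control wells on the same plate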). The settings on record: P. berghei liver stage in HepG2, luciferase luminescence, concentration not given here; parasite load remaining: stronger effect = lower value; viability: measured here: HepG2 viability without parasites.
For `CCCN1CCC[C@@H]2Cc3[nH]ncc3C[C@H]21`, the parasite load remaining is 75.7% (inactive) and 34.7% (inactive); the viability was 68.7% and 143%.
Turning to `NCCc1c[nH]c2ccc(O)cc12`, the parasite load remaining is 63.9% (inactive) and 71.4% (inactive); the viability is 113% and 89.1%.
Consider `COc1cc2c(cc1OC)[C@@]13CCN4CC5=CCOC6CC(=O)N2C1[C@H]6[C@H]5C[C@H]43` (some centres not stated), for which the viability is 63.5% and 87.4%; the parasite load remaining was 97.7% (inactive) and 56.5% (inactive).

The nature of another assay: EMT-state selective cytotoxicity in co-culture – imaging, PC-3E GFP, TEM4-18 mCherry, primary screen (AID 1345086).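 Note: normalised mesenchymal count divided by normalised epithelial count so high means epithelial killing; cells exposed to compound for 72 h before imaging.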 The settings on record: PC-3E GFP / TEM4-18 mCherry co-culture, imaging cell counts; at 1 µM; actives lie on both sides.
Turning to `C[C@]12CC[C@H](O)C[C@H]1CCC1C2CC[C@]2(C)[C@@H](C3=CC(=O)OC3)[C@@H](O)C[C@]12O` (some centres not stated), the red/green cell ratio (normalised) was 0.39 (active).
Still for that read-out and setting: then `COc1cc2c(cc1OC)[C@@H]1C(=O)c3ccc4c(c3O[C@@H]1CO2)CC(C(C)C)O4` (some centres not stated), with 1.13 (inactive).
Still for that read-out and setting: then `CCCN1CCC[C@@H]2Cc3[nH]ncc3C[C@H]21`, with 1.24 (inactive).
Same read-out and setting: then `COc1cc2c(c3oc4cccc(O)c4c(=O)c13)[C@@H]1C=CO[C@@H]1O2`, with 0.95 (inactive).
Turning to `CC1OC(=O)[C@@H](C(C)C)NC(=O)C(C(C)C)OC(=O)[C@H](C(C)C)NC(=O)C(C)OC(=O)[C@@H](C(C)C)NC(=O)C(C(C)C)OC(=O)[C@H](C(C)C)NC(=O)C(C)OC(=O)[C@@H](C(C)C)NC(=O)C(C(C)C)OC(=O)[C@H](C(C)C)NC1=O` (some centres not stated), the red/green cell ratio (normalised) is 0.92 (inactive).
The same measure, in the same setting: then `C[C@]12C=CC(=O)C=C1CCC1C2CC[C@]2(C)C(=O)CCC12` (some centres not stated), with 1.05 (inactive).
Same read-out and setting: the figure for `CCSCCC(N)C(=O)O` (configuration not stated) is 0.84 (inactive).
As for `CC(=O)O[C@H]1C(=O)[C@@]2(C)C([C@H](OC(=O)c3ccccc3)[C@]3(O)C[C@H](O)C(C)=C1C3(C)C)[C@]1(OC(C)=O)CO[C@@H]1C[C@@H]2O` (some centres not stated), the red/green cell ratio (normalised) was 0.91 (inactive).
In the case of `C[C@@H]1CC[C@@]2(OC1)OC1C(O)C3C4CC[C@H]5C[C@H](O[C@@H]6O[C@H](CO)[C@H](O[C@@H]7O[C@H](CO)[C@@H](O)[C@H](O[C@@H]8OC[C@@H](O)[C@H](O)[C@H]8O)[C@H]7O[C@@H]7O[C@H](CO)[C@H](O)[C@H](O[C@@H]8O[C@H](CO)[C@@H](O)[C@H](O)[C@H]8O)[C@H]7O)[C@H](O)[C@H]6O)[C@H](O)C[C@]5(C)C4CC[C@]3(C)C1[C@@H]2C` (some centres not stated), the red/green cell ratio (normalised) was 0.84 (inactive).
Still for that read-out and setting: the figure for `C[C@]12CCC3C(CC[C@H]4C[C@@H](O)CC[C@]34C)C1CCC2=O` (some centres not stated) is 0.99 (inactive); for `NCCc1c[nH]c2ccc(O)cc12` it is 1.02 (inactive).
Still for that read-out and setting: then `C[C@]12[C@H](O)CC3C(CC[C@@H]4C[C@@H](O)CC[C@]34C)[C@@]1(O)CC[C@@H]2C1=CC(=O)OC1` (some centres not stated), with 0.53 (inactive); and `COc1cc2c(cc1OC)[C@@]13CCN4CC5=CCOC6CC(=O)N2C1[C@H]6[C@H]5C[C@H]43` (some centres not stated), with 1.35 (inactive); and `C=CCSSCC=C`, with 1.09 (inactive).

Still in this assay, the particulars now being: PC-3E GFP / TEM4-18 mCherry co-culture, imaging cell counts; at 1 µM; actives lie on both sides; counts scaled to control wells, 1 = unselective.
With `C[C@@H]1[C@H](O)[C@@H](C)/C=C/C=C/CC/C=C/C=C/C=C/C=C/[C@H](OC2O[C@H](C)[C@@H](O)[C@H](N)[C@@H]2O)C[C@@H]2O[C@](O)(C[C@@H](O)[C@H](O)CC[C@@H](O)C[C@@H](O)C[C@@H](O)CC(=O)O[C@H]1C)C[C@H](O)[C@H]2C(=O)O` (some centres not stated), the red/green cell ratio (normalised) is 0.86 (inactive).
Same read-out and setting: the figure for `CN(CCC(N)CC(=O)N[C@H]1C=CC(n2ccc(N)nc2=O)O[C@@H]1C(=O)O)C(=N)N` (some centres not stated) is 0.77 (inactive).
Regarding `C[C@H]1COc2c(N3CCNCC3)c(F)cc3c(=O)c(C(=O)O)cn1c23`, the red/green cell ratio (normalised) is 0.98 (inactive).
Same read-out and setting: then `Cc1ncc(C[n+]2csc(CCO)c2C)c(=O)[nH]1`, with 0.81 (inactive); and `C[N+]1(C)CCc2cc3c(cc2[C@H]1C1OC(=O)c2c1ccc1c2OCO1)OCO3` (some centres not stated), with 0.88 (inactive); and `C[C@@H]1C(=O)OC2[C@H](O)C34[C@@H]5OC(=O)[C@@]3(OC3OC(=O)[C@H](O)[C@@]34[C@H](C(C)(C)C)[C@H]5O)[C@]21O` (some centres not stated), with 1.08 (inactive).
The same measure, in the same setting: then `C[CH2][Hg+].O=C([O-])c1ccccc1[S-].[Na+]`, with 0.36 (inactive); and `CC[C@H](C)/C=C(C)/C=C/C1=CC2=C(Cl)C(=O)[C@](C)(OC(C)=O)C(=O)C2=CO1`, with 1 (inactive).
The same measure, in the same setting: the figure for `O=C1NCC[C@@H]1O` is 0.9 (inactive); for `Cc1cc(O)cc2oc(=O)c3c(O)cc(O)cc3c12` it is 0.89 (inactive); for `CN1C2CC(=O)CC1[C@H](O)C2` (some centres not stated) it is 0.81 (inactive).
Consider `CC(=O)OC1CC[C@@]2(C)C(CCC3C2CC[C@]2(C)C(C4=CC(=O)OC4)C(OC(C)=O)CC32O)C1` (some centres not stated), for which the red/green cell ratio (normalised) was 0.21 (inactive).
The same measure, in the same setting: then `COc1cc(=O)oc(/C=C/C=C/C=C/C(C)=C/[C@@]2(C)O[C@@H](C)[C@@](C)(O)[C@@H]2O)c1C`, with 0.98 (inactive); and `c1ccc(S[C@@H]2OC3COC(c4ccccc4)OC3[C@H]3NC32)cc1` (some centres not stated), with 0.98 (inactive); and `C/C1=C\[C@@H](C)C/C=C/[C@H]2[C@@H]3O[C@]3(C)[C@@H](C)[C@H]3[C@H](Cc4c[nH]c5ccccc45)NC(=O)[C@]32C(=O)/C=C/C(=O)[C@@H]1O`, with 0.89 (inactive).
Still for that read-out and setting: the figure for `CC(C)[C@@H]1CC[C@](O)(CCl)[C@@H]2C(=O)OCC(C(=O)O)=C[C@H]21` is 0.96 (inactive); for `C=Cc1cc(OC)c2c(c1)c(=O)oc1c2cc(OC)c2c(O)ccc([C@@H]3O[C@@H](C)[C@H](OC(C)=O)[C@H](N(C)C)[C@H]3O)c21` it is 0.75 (inactive).
On the same count and under the same terms, the figure for `CN1C(=O)c2ccccc2NC(=O)[C@@H]1Cc1ccccc1` is 1.03 (inactive); for `N#Cc1c(Cl)nc(NC2CC2)c2ccccc12` it is 0.69 (inactive); for `C[N+]12CC[C@@]34c5ccccc5N5C(=O)CC6OCC=C(C1)[C@@H](CC32)[C@@H]6C54` (some centres not stated) it is 1.07 (inactive).
As for `C[C@@H]1CC[C@@]2(NC1)OC1CC3C4CC=C5C[C@@H](O)CC[C@]5(C)C4CC[C@]3(C)C1[C@@H]2C` (some centres not stated), the red/green cell ratio (normalised) is 1.02 (inactive).
Same read-out and setting: then `COc1cc2c(cc1OC)[C@@]13CCN4CC5=CCOC6CC(=O)N2C1[C@H]6[C@H]5C[C@H]43` (some centres not stated), with 0.96 (inactive); and `CCC(C)C1C(=O)OC(C(C)C)C(=O)N(C)C(C(C)C)C(=O)OC(C(C)C)C(=O)N(C)C(C(C)C)C(=O)OC(C(C)C)C(=O)N1C` (configuration not stated), with 0.98 (inactive) and 0.86 (inactive).
Consider `COc1cc([C@@H]2c3cc4c(cc3[C@H](OC(C)=O)C3COC(=O)[C@H]32)OCO4)cc(OC)c1OC` (some centres not stated), for which the red/green cell ratio (normalised) is 1.07 (inactive).
The same measure, in the same setting: then `CCC(C)[C@H]1O[C@]2(C=C[C@@H]1C)C[C@@H]1C[C@@H](C/C=C(\C)[C@@H](OC3C[C@H](OC)C(O[C@H]4C[C@H](OC)[C@@H](O)[C@H](C)O4)[C@H](C)O3)[C@@H](C)/C=C/C=C3\COC4[C@H](O)C(C)=C[C@@H](C(=O)O1)[C@]34O)O2` (some centres not stated), with 0.68 (inactive).
Same read-out and setting: the figure for `COc1cc(O)c2c(=O)oc3cc(O)cc(C)c3c2c1` is 0.9 (inactive); for `C/C=C(\C)C(=O)O[C@H]1C[C@@H](OC(C)=O)[C@@]2(C(=O)OC)CO[C@@H]3C2[C@]12CO[C@](O)(C(=O)OC)[C@H]2[C@](C)(C12O[C@@]1(C)[C@H]1C[C@H]2OC2OC=C[C@@]21O)[C@@H]3O` (some centres not stated) it is 1.21 (inactive).

As a reminder, the viability is a read-out of living cells in per cent, often relative to untreated cells.
